From PubChem BioAssay AID624330 (Southern Research Specialized Biocontainment Screening …, 2012)
In all, about 340,000 compounds went through this assay and about 2,100 (0.62%) were called active.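 The calls were made as follows: active = first-screen hits whose inhibition reached a set limit at any dose in the follow-up dose series; inconclusive = inhibition above the set first-screen limit but never retested; inactive = the rest.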 A selection follows. Measured potencies and affinities stand elsewhere. Square brackets hold non-standard residues; d marks the D form. Peptide text beside a SMILES is read from it. * marks the point of attachment. ξ: configuration not given here. Cbz = O=C(OCc1ccccc1)*; ξP = O=C(O)C1CCCN1

The compounds below were run against Rac GTPase-activating protein 1 (Homo sapiens) (UniProt Q9H0H5) (assay: blockers of MgcRacGAP-driven Rac1 GTP hydrolysis – biochemical, ADP Hunter fluorescence, primary and confirmatory, confirmation (AID 624330;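 also: fluorescence reports GDP produced by GAP-driven GTP hydrolysis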)). Settings: MgcRacGAP-stimulated Rac1 GTP hydrolysis, at 30 µM, stronger effect = higher value, GST-tagged Rac1 F28L mutant substrate.
Rac GTPase-activating protein 1 (Homo sapiens), sequence (Q9H0H5 whole entry, looked up): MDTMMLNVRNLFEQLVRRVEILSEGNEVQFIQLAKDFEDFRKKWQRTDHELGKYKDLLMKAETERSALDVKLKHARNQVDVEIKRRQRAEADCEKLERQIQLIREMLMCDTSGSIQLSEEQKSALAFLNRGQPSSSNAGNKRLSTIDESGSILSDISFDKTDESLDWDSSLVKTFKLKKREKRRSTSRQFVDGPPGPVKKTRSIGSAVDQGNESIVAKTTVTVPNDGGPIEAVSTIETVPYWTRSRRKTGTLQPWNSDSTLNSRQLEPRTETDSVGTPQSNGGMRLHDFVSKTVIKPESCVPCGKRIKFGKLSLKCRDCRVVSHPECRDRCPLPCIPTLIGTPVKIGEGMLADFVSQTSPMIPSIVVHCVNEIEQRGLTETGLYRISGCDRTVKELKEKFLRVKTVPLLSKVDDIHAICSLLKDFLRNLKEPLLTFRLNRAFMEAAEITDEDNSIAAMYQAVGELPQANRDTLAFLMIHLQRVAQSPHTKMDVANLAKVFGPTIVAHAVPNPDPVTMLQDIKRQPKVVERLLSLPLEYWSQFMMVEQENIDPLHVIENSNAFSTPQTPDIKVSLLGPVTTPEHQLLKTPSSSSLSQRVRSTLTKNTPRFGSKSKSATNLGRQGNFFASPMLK

inhibition, inactive:
CCN(CC)c1ccc(S(=O)(=O)N2CCOCC2)cc1NC(=O)C1CC1 6.61%
Cc1ncc(S(=O)(=O)C(C)(C)C)c(N)n1 4.93%
O=C(COC(=O)/C=C/c1cccs1)NC(=O)Cc1ccccc1 9.86%
Nc1ccccc1SCc1ccccc1 3.68%
Nc1ccccc1SC/C=C/CSc1ccccc1N 17.8%
CC1(C)CC(=O)C2=C(C1)NC(=O)NC2c1ccc(Cl)cc1 (stereo not drawn) 9.51%
COc1ccc(NC(=O)C2CC(c3ccc(Cl)cc3)=NO2)cc1OC (stereo not drawn) -3.14%
COC(=O)C1CCN(C(=O)Cn2nnc(-c3ccccc3)n2)CC1 5.24%
CN(C)c1ccc(/C=C2\CCC/C(=C\c3ccccc3)C2=O)cc1 10.2%
CC(C)/C=C1\CC/C(=C\c2ccc(N(C)C)cc2)C1=O 6.52%
Cc1ccc(S(=O)(=O)N2CCCCC2)cc1NC(=O)CSc1nnc(C2CC2)n1N 4.18%
Cc1cc(C(=O)NCC(=O)OCC(=O)NCCc2ccccc2)ccc1[N+](=O)[O-] -1.11%
COc1ccc(F)cc1C(=O)C1CCCN(Cc2ccc3c(c2)OCCO3)C1 (stereo not drawn) 4.09%
CC(C)NC(=O)C1CCN(Cc2cccc(OCc3ccccc3)c2)CC1 6.52%
COc1ccc(-c2n[nH]c(C)c2-c2cnn(-c3ccccc3)c2)c(O)c1C 6.48%
COc1ccc(-c2onc(C)c2-c2cnn(-c3ccccc3)c2)c(O)c1C 5.03%
CC(C)(C)NC(=O)COc1coc(CN2CCN(Cc3ccccc3)CC2)cc1=O -6.74%
Cc1ccc(OCC(=O)Nc2ccc(N3CCCC3)cc2)cc1C 7%
Cc1ccc(S(=O)(=O)N2CCOCC2)cc1NC(=O)CN1CCN(C)CC1 4%
Cc1ccc(S(=O)(=O)N(C)C)cc1NC(=O)CN1CCCC1 3.96%
Cc1ccc(S(=O)(=O)N(C)C)cc1NC(=O)CN1CCN(Cc2ccccc2)CC1 1.33%
CCN(CC)c1ccc(S(=O)(=O)N2CCOCC2)cc1NC(=O)CN1CCc2ccccc2C1 6.44%
CCN(CC)c1ccc(S(=O)(=O)N2CCOCC2)cc1NC(=O)CSc1ccccc1 1.35%
Cc1ccc(F)cc1NC(=O)CN1CCN(Cc2ccccc2)CC1 -0.43%
Cc1ccc(OCCNC(=O)c2ccc(C)cc2)cc1 -0.09%
CCN1C(=O)C(NC(C)=O)c2cc(Br)ccc21 (stereo not drawn) 1.35%
CCOc1ccc(NC(=O)CN(C)C(=O)Cc2n[nH]c(=O)c3ccccc23)cc1OCC 3.38%
COc1ccccc1CN(C)C(=O)c1cccc(S(=O)(=O)N2CCCC2)c1 5.67%
Cc1cc(C)c(Nc2n[nH]c(=S)s2)cc1C 29.6%
Cc1cccc(C)c1Nc1n[nH]c(=S)s1 13.1%
COc1ccccc1N1C(=O)S/C(=C\c2cc(C)n(C)c2C)C1=O -0.75%
N#Cc1ccc[n+](CC(=O)c2ccc(NC(=O)c3ccccc3)cc2)c1 3.28%
c1cc2c3c(cccc3c1)NC1(CCCC1)N2 -1.27%
c1cc2c3c(cccc3c1)NC1(CCC3(CC1)Nc1cccc4cccc(c14)N3)N2 29.5%
COc1cc(OC)cc(N(C(=O)c2ccco2)C(C(=O)NC2CCCC2)c2ccc(N3CCOCC3)cc2)c1 (stereo not drawn) 3.31%
O=C(NC1CCCC1)C(c1ccncc1)N(C(=O)Cc1cccs1)c1ccc(F)cc1 (stereo not drawn) -2.61%
Nc1ccc2c(c1)C(=NO)c1ccccc1-2 14.6%
ON=C1c2ccccc2-c2ccc(Br)cc21 0.43%
ON=C1c2ccccc2-c2ccc(F)cc21 -0.77%
ON=C1c2ccccc2-c2ccccc21 4.05%
COCCCNc1nc2nonc2nc1NCCSC -2.05%
Cc1cc(SCc2ccc(Cl)c(Cl)c2)nc(=O)[nH]1 13.6%
CC(C)(C)C(=O)Nc1ccc(C(=O)N/N=C/C2CC3C=CC2C3)cc1 (stereo not drawn) 8.37%
COC(=O)CNC(=O)C1CCCN1C(=O)CNC(=O)OCc1ccccc1 (stereo not drawn) (Cbz-Gly-[ξP]-Gly-OMe) 7.71%
CC(C)C(C)NC(=O)CN1C(=O)NC2(CCc3ccccc3C2)C1=O (stereo not drawn) 2.87%
CCC(=O)c1ccc(OCc2ccc(C(=O)c3ccccc3)cc2)cc1 6.28%
COc1cccc(NC(=O)c2sc3nc4n(c(=O)c3c2C)CCC4)c1 -4.45%
O=C(CCC1CCCC1)Nc1cccn(Cc2ccccc2Br)c1=O 2.13%
CCOC(=O)c1cc(C)n(Cc2ccccc2)c1C -2.73%
CCOC(=O)c1sc(=S)n(Cc2ccccc2)c1C 8.11%
Cc1noc(C)c1COc1ccccc1C(=O)NNC(=O)c1ccccc1 11.8%
N#C/C(=N\Nc1cccc(F)c1)C(=N)N1CCCCCC1 15.4%
O=C1c2ccccc2NC(c2ccccc2)N1/N=C/c1ccccc1 (stereo not drawn) 12.7%
Cc1ccc(/C=N/N2C(=O)c3ccccc3NC2c2ccc(C)cc2)cc1 (stereo not drawn) 7.64%
COc1ccc(Cn2nnnc2C(c2ccccn2)N2CCN(c3cc(Cl)ccc3C)CC2)cc1 (stereo not drawn) 3.5%
CCOC(=O)c1[nH]c2ccccc2c1NC(=O)C(C)(C)C 5.02%
CCOC(=O)c1[nH]c2ccccc2c1N=CN(CC)CC 14.9%
CCCC(=O)Nc1c(C(=O)OCC)[nH]c2ccccc12 4.51%
Cc1cccc(NC(=O)COC(=O)c2n[nH]c3ccccc23)c1C 4.6%
CCOC(=O)c1[nH]c(C)c(C(=O)Nc2ccccc2C)c1C 6.7%
CCOC(=O)c1[nH]c2ccccc2c1NC(=O)COC 4.84%
CCCCNC(=O)Nc1c(C(=O)OCC)[nH]c2ccccc12 5.71%
CCOC(=O)c1[nH]c2ccccc2c1N=CN(C)C 27.9%
